Results reported in the supplement of paper PMC8773631.
Where a name gives a salt, the structure may show the parent alone. ± gives the uncertainty stated by the source.

Tested on: NCC-MFS5-C1
Assay: cell viability relative to DMSO control; higher = less growth inhibition
Details: 10 µM; treatment time: 3 days
Experimental: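 NCC-MFS5-C1 myxofibrosarcoma cells (1x10^4 per well, 384-well) were treated on day 2 with 10 µM of each drug. On day 5, viability was read by CCK-8 absorbance at 450 nm and normalised to the DMSO control (%), n = 2.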

Structure (SMILES)	cell viability
N#Cc1ccc(C(c2ccc(C#N)cc2)n2cncn2)cc1 [Letrozole]	92.3 ± 6.4%
Nc1ccn([C@@H]2O[C@H](CO)[C@@H](O)[C@@H]2O)c(=O)n1 [Cytosine β-D-arabinofuranoside hydrochloride]	118 ± 20%
CNC(=O)c1ccc(N2C(=S)N(c3ccc(C#N)c(C(F)(F)F)c3)C(=O)C2(C)C)cc1F [Enzalutamide (MDV3100)]	80.3 ± 7.7%
Cc1cc(Nc2ncc(Cl)c(Nc3ccccc3S(=O)(=O)C(C)C)n2)c(OC(C)C)cc1C1CCNCC1 [Ceritinib (LDK378)]	7.58 ± 6.4%
CN(N=O)C(=O)NC1C(O)OC(CO)C(O)C1O (stereo not given) [Streptozotocin (STZ)]	113 ± 27%
CO[C@H]1O[C@@H]2O[C@@]3(C)CC[C@H]4[C@H](C)CC[C@@H]([C@H]1C)[C@@]24OO3 [Artemether]	91.2 ± 4.8%
COc1cc2nccc(Oc3ccc(NC(=O)Nc4cc(C)on4)c(Cl)c3)c2cc1OC [Tivozanib (AV-951)]	59.7 ± 2.6%
N#CC1(c2ccc(NC(=O)c3cccnc3NCc3ccncc3)cc2)CCCC1 [Apatinib]	80.9 ± 2%
COc1ccc2[nH]c([S@@+]([O-])Cc3ncc(C)c(OC)c3C)nc2c1 [Esomeprazole Sodium]	74.6 ± 1.4%
COc1cc2nccc(Oc3ccc(NC(=O)C4(C(=O)Nc5ccc(F)cc5)CC4)cc3)c2cc1OC	93.8 ± 6.7%
O=C(O)C1=CO[C@@H](O[C@@H]2O[C@H](CO)[C@@H](O)[C@H](O)[C@H]2O)[C@@H]2C(CO)=CC[C@H]12 [Geniposidic acid]	85.8 ± 4.8%
O=C(O)C1(C(=O)O)CCC1.[NH2-].[NH2-].[Pt+2] [Carboplatin]	83.7 ± 2.2%
O=C(CCBr)N1CCN(C(=O)CCBr)CC1 [Pipobroman-D8]	108 ± 6.2%
C[C@H](NC(=O)Cc1cc(F)cc(F)c1)C(=O)N[C@H](C(=O)OC(C)(C)C)c1ccccc1	108 ± 11%
CN(C)/N=N/c1[nH]cnc1C(N)=O [Dacarbazine]	82 ± 1.7%
Nc1nc2[nH]cc(CCc3ccc(C(=O)N[C@@H](CCC(=O)O)C(=O)O)cc3)c2c(=O)[nH]1 [Pemetrexed Disodium Hydrate]	80.7 ± 2.4%
CS(=O)(=O)CCNCc1ccc(-c2ccc3ncnc(Nc4ccc(OCc5cccc(F)c5)c(Cl)c4)c3c2)o1 [Lapatinib]	58.6 ± 2.2%
CC(=O)OCC(=O)[C@@]1(O)CC[C@H]2[C@@H]3CCC4=CC(=O)CC[C@]4(C)[C@H]3C(=O)C[C@@]21C [Cortisone acetate]	90.9 ± 9.9%
C=CC[C@@H]1/C=C(\C)C[C@H](C)C[C@H](OC)[C@H]2O[C@@](O)(C(=O)C(=O)N3CCCC[C@H]3C(=O)O[C@H](/C(C)=C/[C@@H]3CC[C@@H](O)[C@H](OC)C3)[C@H](C)[C@@H](O)CC1=O)[C@H](C)C[C@@H]2OC [Tacrolimus (FK506)]	93.7 ± 7.5%
C/C(=C\c1csc(C)n1)[C@@H]1C[C@@H]2O[C@]2(C)CCC[C@H](C)[C@H](O)[C@@H](C)C(=O)C(C)(C)[C@@H](O)CC(=O)N1	51.24 ± 0.45%

Structure (SMILES)	cell viability
CS(=O)(=O)CCNCc1ccc(-c2ccc3ncnc(Nc4ccc(OCc5cccc(F)c5)c(Cl)c4)c3c2)o1	77.3 ± 25%
CN(C)c1nc(N(C)C)nc(N(C)C)n1 [Altretamine]	103 ± 3.1%
O=P(O)(O)C(O)(Cn1ccnc1)P(=O)(O)O [Zoledronic Acid]	84.5 ± 7.6%
COc1cc2/c(=N/c3ccc(Br)cc3F)nc[nH]c2cc1OCC1CCN(C)CC1 [Vandetanib (ZD6474)]	52.5 ± 2.8%
COc1cccc2c1C(=O)c1c(O)c3c(c(O)c1C2=O)C[C@@](O)(C(C)=O)C[C@@H]3O[C@H]1C[C@H](N)[C@H](O)[C@H](C)O1 [Daunorubicin HCl]	14.4 ± 6.7%
O=C1c2c(O)ccc(O)c2C(=O)c2c(NCCNCCO)ccc(NCCNCCO)c21 [Mitoxantrone 2HCl]	-0.766 ± 0.85%
Nc1nnc(-c2cccc(Cl)c2Cl)c(N)n1 [Lamotrigine]	90 ± 4.7%
COc1cc(Nc2c(C#N)cnc3cc(OCCCN4CCN(C)CC4)c(OC)cc23)c(Cl)cc1Cl [Bosutinib (SKI-606)]	22.1 ± 0.85%
COc1cc(OC)cc(N(CCNC(C)C)c2ccc3ncc(-c4cnn(C)c4)nc3c2)c1 [Erdafitinib]	33.1 ± 2%
Cc1ccc(C(=O)Nc2ccc(CN3CCN(C)CC3)c(C(F)(F)F)c2)cc1C#Cc1cnc2cccnn12	-2.74 ± 0.27%
Cc1[nH]c(/C=C2\C(=O)Nc3ccccc32)c(C)c1CCC(=O)O [Orantinib (TSU-68, SU6668)]	80.2 ± 1.5%
Nc1ccn([C@@H]2O[C@H](CO)[C@@H](O)C2(F)F)c(=O)n1 [Gemcitabine]	91 ± 2.9%
COC(=O)c1ccc2c(C(=Nc3ccc(N(C)C(=O)CN4CCN(C)CC4)cc3)c3ccccc3)c(O)[nH]c2c1 [Nintedanib (BIBF 1120)]	39.1 ± 0.64%
C#Cc1cccc(Nc2ncnc3cc(OCCOC)c(OCCOC)cc23)c1 [Erlotinib]	81.7 ± 5.8%
CN(Cc1cnc2nc(N)nc(N)c2n1)c1ccc(C(=O)N[C@@H](CCC(=O)O)C(=O)O)cc1 [Methotrexate]	80.2 ± 3.6%
CN1CCN(c2ccc(C(=O)Nc3n[nH]c4ccc(Cc5cc(F)cc(F)c5)cc34)c(NC3CCOCC3)c2)CC1 [Entrectinib (RXDX-101)]	14.7 ± 15%
Cc1cn(-c2cc(NC(=O)c3ccc(C)c(Nc4nccc(-c5cccnc5)n4)c3)cc(C(F)(F)F)c2)cn1 [Nilotinib (AMN-107)]	57.2 ± 3.6%
CC1=C(CC(=O)O)c2cc(F)ccc2/C1=C\c1ccc([S+](C)[O-])cc1 (stereo not given) [Sulindac]	103.76 ± 0.032%
CO[C@H](C(=O)[C@@H](O)[C@@H](C)O)[C@@H]1Cc2cc3cc(O[C@H]4C[C@@H](O[C@H]5C[C@@H](O)[C@H](O)[C@@H](C)O5)[C@H](O)[C@@H](C)O4)c(C)c(O)c3c(O)c2C(=O)[C@H]1O[C@H]1C[C@@H](O[C@H]2C[C@@H](O[C@H]3C[C@](C)(O)[C@H](O)[C@@H](C)O3)[C@H](O)[C@@H](C)O2)[C@H](O)[C@@H](C)O1 [Mithramycin A]	97.4 ± 4%
COc1cc2ncnc(Nc3ccc(F)c(Cl)c3)c2cc1OCCCN1CCOCC1 [Gefitinib(ZD1839)]	95.1 ± 3.7%
